Sfp PPTase inh: inhibitors of Bacillus subtilis Sfp phosphopantetheinyl transferase; Q9F4F7; Biochemical Sfp PPTase activity, qHTS; Potency, µM, inactives show largest response in the series, negative = inhibition, most hits filed as inhibitors; hit rate 3.5% among 310,000;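 note: the enzyme is Sfp with the accession as filed and its product quenches rhodamine fluorescence; 0% = enzyme reaction without inhibitor and -100% = no enzyme wells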
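After 15 min at room temperature with compound, 15 nM Sfp received 5 uM rhodamine-CoA plus 12.5 uM BHQ-2-ybbR (50 mM Hepes pH 7.6, 10 mM MgCl2). Rate came from the fluorescence difference over 30 min, ex 525/em 598 nm.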
HP1b binding inh: HP1-beta chromodomain-methylated histone interaction inhibition; P83916; AlphaScreen HP1-beta / biotin-H3K9me3 peptide binding; Potency, µM (series often up to 114 µM), inactives show at the highest dose activity change, negative = inhibition, usual class: inhibitors; hit rate 0.56% among 390,000; AID 540317; note: nearly all actives have a fitted effect of over 70% in size
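HP1-beta protein (50 nM final) preincubated 30 min at room temperature with biotinylated H3(1-18)K9me3 peptide (50 nM) in PBS pH 7.4, 0.01% Tween-20, then compound added for 30 min. AlphaScreen streptavidin donor/nickel chelate acceptor beads (10 ug/mL final), 30 min dark, luminescence read.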
G9a block: inhibitors of human histone lysine methyltransferase G9a | Q96KQ7 | hit rate 8.8% among 350,000 | G9a H3K9 monomethylation, AlphaScreen, 2 h | Potency, µM (doses to about 102 µM), without a hit: at the top dose activity, negative = inhibition, hits mostly inhibitors; note: % is set by controls: 0 for no effect and ±100 for the full control effect; nearly all actives have a fitted effect of over 75% in size
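Methyltransferase reactions run at room temperature for 2 h (20 nM enzyme, 500 nM biotin-H3K9 peptide, 20 uM SAM) after a 15 min compound preincubation; product detected by AlphaScreen beads and anti-H3K9me1 antibody.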
L3MBTL1 inh: inhibitors of human L3MBTL1 | AlphaScreen L3MBTL1–H3K9me1 peptide binding | AID 485360 | Q9Y468 | Potency, µM (titrated, usually from 57.1 µM), for the others: top-dose activity, negative = inhibition, hits mostly inhibitors | hit rate 0.66% among 230,000; note: % is set by controls: 0 for no effect and ±100 for the full control effect; nearly all actives have a fitted effect of over 60% in size
Target sequence (Q9Y468 whole entry, looked up): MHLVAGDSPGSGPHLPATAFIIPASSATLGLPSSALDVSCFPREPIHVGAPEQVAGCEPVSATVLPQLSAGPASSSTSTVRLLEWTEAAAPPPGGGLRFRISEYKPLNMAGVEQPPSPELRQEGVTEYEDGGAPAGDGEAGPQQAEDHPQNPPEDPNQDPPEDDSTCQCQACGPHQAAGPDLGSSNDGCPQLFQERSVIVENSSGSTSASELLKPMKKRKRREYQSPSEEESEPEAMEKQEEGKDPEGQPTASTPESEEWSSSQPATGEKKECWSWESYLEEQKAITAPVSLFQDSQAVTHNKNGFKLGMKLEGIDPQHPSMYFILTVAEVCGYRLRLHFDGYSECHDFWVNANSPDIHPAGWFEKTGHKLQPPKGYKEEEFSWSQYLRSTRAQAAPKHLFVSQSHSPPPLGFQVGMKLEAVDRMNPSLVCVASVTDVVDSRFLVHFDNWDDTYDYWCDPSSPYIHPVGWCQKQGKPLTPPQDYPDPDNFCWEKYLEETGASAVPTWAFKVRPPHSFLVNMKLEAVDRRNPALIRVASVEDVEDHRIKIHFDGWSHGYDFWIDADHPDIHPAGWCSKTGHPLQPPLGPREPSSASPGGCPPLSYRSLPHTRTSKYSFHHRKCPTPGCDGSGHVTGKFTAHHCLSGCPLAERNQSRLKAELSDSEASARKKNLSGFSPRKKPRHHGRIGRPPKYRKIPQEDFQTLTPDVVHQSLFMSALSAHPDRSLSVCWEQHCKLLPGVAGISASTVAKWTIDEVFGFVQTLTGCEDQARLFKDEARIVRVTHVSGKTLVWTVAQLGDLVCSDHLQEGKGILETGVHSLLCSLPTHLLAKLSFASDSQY
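First, the protein-peptide complex forms for 30 min at room temperature (L3MBTL1 50 nM, biotinylated H3K9me1 peptide 75 nM). Next, compounds are pin-transferred and incubated 30 min. Finally, AlphaScreen beads are added and read after 30 min.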
BAZ2B inh: BAZ2B (human) inhibition; hit rate 4.4% among 360,000; Q9UIF8; AlphaScreen BAZ2B-H3K14Ac peptide displacement; Potency, µM (highest dose often 114 µM), for inactives: at the highest dose activity change, negative = inhibition, usual class: inhibitors; note: % is set by controls: 0 for no effect and ±100 for the full control effect; nearly all actives have a fitted effect of over 60% in size
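Protein-peptide AlphaScreen: BAZ2B 50 nM, b-H3K14Ac 50 nM, 1x PBS pH 7.4 + 0.01% Tween-20. Preincubation 30 min RT; cpd 30 min RT (top 110 uM); beads 20 min RT, light-protected.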
JMJD2A Tudor inh: blocks the human JMJD2A Tudor domain. O75164. AlphaScreen JMJD2A-Tudor / H3K4me3 peptide binding. Potency, µM (doses to about 114 µM), without a hit: at the top dose activity change, negative = inhibition, hits mostly inhibitors. hit rate 4.4% among 390,000; note: % is set by controls: 0 for no effect and ±100 for the full control effect; nearly all actives have a fitted effect of over 50% in size
* marks the source's active call; other numbers are inactive results; ! = not active in a repeat; [ ] = another dose, or the depositor's remark. Hits are enriched below; roughly 12% of the tested compounds scored in any of these assays. Calls come from the whole dose curve; as a rule, active = well fitted curve in the direction sought with a large enough effect; inconclusive = small, poorly fitted or top-dose-only effect, or another doubt; inactive = no such curve, though single readings can be large; an effect the other way counts as inactive or inconclusive. Potency is the fitted concentration of half-maximal effect.

Screening Cc1ccc(C)c(S(=O)(=O)N=Nc2c(O)[nH]c3ccccc23)c1 returned Sfp PPTase inh -19.5%, HP1b binding inh 26.6%, G9a block 8.91µM*, L3MBTL1 inh -3.8%, BAZ2B inh -26.8% and JMJD2A Tudor inh -15.2%.
Screening O=[N+]([O-])c1ccc(NC(=S)NCCc2ccc(F)cc2)cc1 returned Sfp PPTase inh inconclusive, HP1b binding inh -35.2%, G9a block inconclusive, L3MBTL1 inh 0.7%, BAZ2B inh 79.4µM* and JMJD2A Tudor inh inconclusive.
Screening O=C(Nc1ccc(OCC(=O)N2CCC(Cc3ccccc3)CC2)cc1)c1ccco1 returned Sfp PPTase inh 89.1µM*, HP1b binding inh 6.1%, G9a block -9.7%[59 µM], BAZ2B inh 5.8% and JMJD2A Tudor inh inconclusive.
Screening Cc1ccc(C)c(S(=O)(=O)N2CCN(C(=O)C3CC3C)CC2)c1 (stereo not given) returned HP1b binding inh 28.5%, G9a block 1.9%, L3MBTL1 inh 1.6%, BAZ2B inh 11.9% and JMJD2A Tudor inh -6.9%.
For O=C(O)c1cc(N/N=C/c2cccs2)ccc1Cl the results were Sfp PPTase inh 2.0%, G9a block inconclusive, L3MBTL1 inh inconclusive and BAZ2B inh inconclusive.
Screening Cc1ccc(NC(=O)c2noc3c2CCC3)cc1C returned Sfp PPTase inh 6.6%, HP1b binding inh 50.1µM*, G9a block inconclusive, BAZ2B inh 44.7µM* and JMJD2A Tudor inh 39.8µM*.
CCCc1nnc(SCc2ccc(OC)cc2)n1N was read as Sfp PPTase inh 13.1%, HP1b binding inh inconclusive, G9a block -26.7%[12.7 µM], BAZ2B inh 3.8% and JMJD2A Tudor inh 14.1µM*.
CCC(C)(C)n1nnnc1C(c1ccccn1)N1CCN(c2cccc(OC)c2)CC1 (stereo not given) was read as Sfp PPTase inh 13.4%, HP1b binding inh 16.9%, G9a block 20µM*, L3MBTL1 inh -7.4%, BAZ2B inh -3.6% and JMJD2A Tudor inh -32.8%.
For C=CCn1c(C)cc(C(=O)COC(=O)/C=C/c2c(C)nn(C3CCS(=O)(=O)C3)c2Cl)c1C (stereo not given) the results were HP1b binding inh -29.4%, G9a block inconclusive, L3MBTL1 inh -7.0%, BAZ2B inh inconclusive and JMJD2A Tudor inh inconclusive.
Screening Cc1ccc(/C=C2/C(=O)C3(C)CCC2C3(C)C)cc1 (stereo not given) returned Sfp PPTase inh -4.0% and G9a block 10.7%[12.7 µM].
For COc1ccc(NC(=O)C2=CC(c3ccc(C)cc3)=NS(=O)(=O)N2C)cc1OC the results were Sfp PPTase inh 11.3%, HP1b binding inh -10.5%, G9a block inconclusive, L3MBTL1 inh -8.1%, BAZ2B inh inconclusive and JMJD2A Tudor inh inconclusive.
NC(=O)c1ccc(NC(=O)CS(=O)(=O)c2cn(CC(=O)N3CCCC3)c3ccccc23)cc1 was read as Sfp PPTase inh -22.6%, HP1b binding inh 59.6%, G9a block 25.1µM*, BAZ2B inh -18.8% and JMJD2A Tudor inh -2.1%.
`O=C(NC(=S)Nn1cnc2c(cnn2-c2ccccc2)c1=O)c1ccc(Cl)cc1` gave Sfp PPTase inh 11.2%, HP1b binding inh 0.7%, G9a block 44.7µM*, L3MBTL1 inh -6.5%, BAZ2B inh 10.3% and JMJD2A Tudor inh -31.2%.
Screening COc1ccc(NC(=O)CSc2oc(-c3ccco3)nc2S(=O)(=O)c2ccc(Br)cc2)c(OC)c1 returned HP1b binding inh -13.7%, G9a block -26.8%[59 µM], BAZ2B inh -10.3% and JMJD2A Tudor inh -21.8%.
For O=C(NCc1ccc(Cl)cc1)c1ccc2c(=O)n(CC3CCCO3)c(=S)[nH]c2c1 (stereo not given) the results were Sfp PPTase inh 21.4%, HP1b binding inh 37.3%, G9a block -3.6%, BAZ2B inh 1.7% and JMJD2A Tudor inh -18.9%.
CC(C)n1cc(C(N)=S)c(=O)n(Cc2ccccc2)c1=O was read as Sfp PPTase inh 15.7%, HP1b binding inh 22.7%, G9a block 50.1µM*, BAZ2B inh -14.5% and JMJD2A Tudor inh -7.8%.
O=C(O)c1cc(-c2ccc(/C=N/N3C(=O)C4C5C=CC(C6CC56)C4C3=O)o2)ccc1Cl (stereo not given) was read as Sfp PPTase inh 3.0%, HP1b binding inh 25.2%, G9a block 44.7µM*, L3MBTL1 inh inconclusive, BAZ2B inh 79.4µM* and JMJD2A Tudor inh -8.3%[11.4 µM].
Screening Cc1sc2nc(SCC(=O)NCc3ccco3)n(C)c(=O)c2c1C returned Sfp PPTase inh 9.6%, HP1b binding inh 17.5%, G9a block -1.5%, L3MBTL1 inh 0.4%, BAZ2B inh 3.6% and JMJD2A Tudor inh -17.0%.
`Cc1nc2c(nnn2Cc2ccccc2Cl)c(=O)[nH]1` gave Sfp PPTase inh 10.8%, HP1b binding inh 33.4%, G9a block 0.5%[0.501 µM], L3MBTL1 inh 4.2%[2.29 µM], BAZ2B inh -5.3% and JMJD2A Tudor inh 3.4%.
`N[C@@H](CSSC[C@H](N)C(=O)O)C(=O)O` gave Sfp PPTase inh 6.0%.
Screening C[C@@H](C[C@H](N)C(=O)O)C(=O)O returned Sfp PPTase inh 79.4µM*.
For CC(Oc1ccc(F)cc1)C(=O)Nc1nc(-c2ccc(F)cc2)ns1 (stereo not given) the results were HP1b binding inh 52.7%, G9a block 32.9%[59 µM], BAZ2B inh 24.5% and JMJD2A Tudor inh -0.6%.
`c1ccc(-n2ncc3c(NCCN4CCCCC4)ncnc32)cc1` gave Sfp PPTase inh -9.7%, HP1b binding inh 35.6%, G9a block 44.7µM*, L3MBTL1 inh 1.5%, BAZ2B inh inconclusive and JMJD2A Tudor inh 3.7%.
CCOC(=O)c1c(NC(=O)c2cc(C(C)C)on2)sc(C(C)=O)c1C was read as Sfp PPTase inh 3.9%, HP1b binding inh -4.1%, G9a block 7.94µM*!, BAZ2B inh -17.8% and JMJD2A Tudor inh 1.7%.
For CCc1ccc2nc(NC(=O)c3ccc(N4C(=O)CCC4=O)cc3)sc2c1 the results were Sfp PPTase inh 21.6%, HP1b binding inh 26.7%, G9a block -2.5%[59 µM], BAZ2B inh 0.0% and JMJD2A Tudor inh 0.3%.
Cc1ccc(S(=O)(=O)N=Nc2c(O)[nH]c3ccccc23)cc1 was read as Sfp PPTase inh 1.0%, HP1b binding inh 36.5%, G9a block 1.58µM*, BAZ2B inh inconclusive and JMJD2A Tudor inh -20.5%.
For CC(CCN1C(Nc2ccccc2)=NC[C@@H]1Cc1ccccc1)c1ccccc1 (stereo not given in full) the results were Sfp PPTase inh 8.5%, HP1b binding inh 9.5%, G9a block inconclusive, L3MBTL1 inh 3.5%, BAZ2B inh -30.7% and JMJD2A Tudor inh -18.4%.
Screening O=C(O)CCCC/C=C\C[C@@H](O)/C=C/C=C/C=C\[C@@H](O)CCCC(=O)O returned Sfp PPTase inh -13.2%.

Screening data (PubChem BioAssay)
